High-throughput results: PubChem, National Center for Advancing Translational Sciences (NCATS)
In the library only some 19% were active in any assay of this set; here they are far more common.
HT1080 IDH1KD tx – HT-1080 IDH1 knockdown cell toxicity (counter line); HT-1080 IDH1 knockdown viability, ATP luminescence, 48 h; Potency, µM (top dose mostly 46.1 µM), actives largely listed as cytotoxic; 360,000 compounds, 2% hits; AID 686971
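IDH1KD HT-1080 cells, 750/well, RPMI + 5% FBS; compound pinned after 2 h settling; 48 h, 37 °C; CellTiter-Glo luminescence; % activity normalised to DMSO and no-cell wells; curves fitted, classed by r2 and efficacy.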
TDP1 cell CPT – DT40-hTDP1 cell growth loss with CPT; chicken DT40 Tdp1-/-;hTDP1 cells + 20 nM CPT, ATP luminescence, 48 h; Potency, µM (series often up to 46.2 µM), actives largely listed as inhibitors; 420,000 compounds, 12% hits; AID 686979; also: nearly all actives have a fitted effect of over 55% in size
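Cell growth measured by CellTiter-Glo luminescence after a minimum 48 h, 37 C compound exposure with 20 nM CPT in Tdp1-knockout DT40 cells stably expressing hTDP1, seeded 400/well; qHTS titration format.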
ELG1 DNA repair – ELG1-dependent DNA repair inhibition; 330,000 compounds, 2.3% hits; HEK293T ELG1-luciferase reporter, luminescence, 16 h; DNA damage induced by 5-fluorouridine; AID 504467; Potency, µM (titrated, usually from 46.1 µM), hits mostly inhibitors; also: nearly all actives have a fitted effect of over 55% in size
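Step one: seed 2,000 cells per well. Step two: pin-transfer compound or DMSO alongside 5-fluorouridine. Step three: incubate 16 hr, 37 °C, 5% CO2. Step four: add ONE-Glo, wait 30 min, read luminescence.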
HT1080-NT tox – kills 2HG-producing HT-1080-NT fibrosarcoma cells. 360,000 compounds, 1.6% hits. Potency, µM (titrated, usually from 46.1 µM), usual class: cytotoxic. AID 686970. HT-1080-NT fibrosarcoma viability, CellTiter-Glo ATP luminescence, 48 h;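 also: NT is the 2HG producing partner of a matched IDH1 knockdown line; nearly all actives have a fitted effect of over 55% in size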
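Luminescent CellTiter-Glo readout after 48 hours of compound exposure at 37 degrees C defined viability of HT-1080-NT cells. Activity was normalized to DMSO wells and cell-free media wells; concentration-response curves were fitted and assigned curve classes.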
TDP1 cell noCPT – qHTS for Inhibitors of human tyrosyl-DNA phosphodiesterase 1 (TDP1): qHTS in cells in absence of CPT; DT40 Tdp1-/- hTDP1 cells, no CPT, ATP luminescence, 48 h; Potency, µM (doses to about 46.2 µM), usual class: inhibitors; 420,000 compounds, 15% hits; AID 686978, 2013; also: nearly all actives have a fitted effect of over 55% in size
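Growth kinetics read by CellTiter-Glo luminescence after ≥48 hr at 37 °C. Cells: DT40 Tdp1-/- stably carrying human TDP1, 400 per well, compound exposure in the absence of CPT (DMSO vehicle).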
IL-1B inflam inh – inhibitors of inflammasome signaling (IL-1 beta secretion); THP-1 LPS/ATP IL-1B secretion, AlphaLISA, 16 h; hits give low values; activity change, % at 57.5 µM; 360,000 compounds, 4.7% hits; AID 743279; in the data active = activity change below about -50%; inconclusive = mostly about -30% to -49%
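Secreted IL-1B measured by AlphaLISA bead assay after 16 h compound exposure of THP-1 cells; compounds (final up to 57.5 uM) added 1 h before LPS (250 ng/mL) and ATP (1.25 mM) stimulation; lower signal means less secretion.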
Each line names hits and unclear results; the compound was inactive in the other large screens. Unless noted, calls follow the shape of the dose curve; as a rule, active = well fitted curve in the direction sought with a large enough effect; inconclusive = small, poorly fitted or top-dose-only effect, or another doubt; inactive = no such curve, though single readings can be large; an effect the other way counts as inactive or inconclusive.

COc1ccc(CN2CCN(C(=O)c3cccc4ccccc34)CC2)cc1OC	ELG1 DNA repair 12µM
COc1ccccc1NC(=S)N1CCN(c2cccc(C)c2C)CC1	TDP1 cell CPT 5.2µM, TDP1 cell noCPT 2.3µM, IL-1B inflam inh inconclusive
COc1ccc(-c2cnc(N)nc2-c2ccc(OC)cc2O)cc1	TDP1 cell CPT inconclusive, ELG1 DNA repair 23µM, TDP1 cell noCPT inconclusive, IL-1B inflam inh -73
CN(C1CCCCC1)S(=O)(=O)c1ccc(C(=O)N2CCN(c3nc4ccccc4s3)CC2)cc1	TDP1 cell CPT 23µM, ELG1 DNA repair 9.2µM, TDP1 cell noCPT 15µM
C[C@@H]1CN([C@@H](C)CO)S(=O)(=O)c2ccc(Br)cc2O[C@@H]1CN(C)C(=O)c1ccccn1	none (no result: ELG1 DNA repair)
COc1cc(OC)cc(-c2c(-c3cccs3)c3cc(-c4ccc5c(c4)OCO5)ccc3n2C)c1	TDP1 cell CPT inconclusive, TDP1 cell noCPT inconclusive
Cc1ccc(-c2csc(NCCn3c(-c4ccncc4)nc4cc(C(F)(F)F)ccc43)n2)cc1	TDP1 cell CPT 29µM, ELG1 DNA repair inconclusive, TDP1 cell noCPT inconclusive, IL-1B inflam inh inconclusive
Cc1c(Cl)cccc1NC(=O)c1ccco1	none
Cc1ccc(-c2cc(NC(=O)c3ccccc3Cl)on2)cc1	TDP1 cell CPT inconclusive (no result: HT1080 IDH1KD tx, ELG1 DNA repair, HT1080-NT tox, IL-1B inflam inh)
CC(NC(=O)C1CCOCC1)c1nnc2n1CCN(Cc1cc3c(cc1Cl)OCO3)CC2 (centres undefined)	none (no result: HT1080 IDH1KD tx, ELG1 DNA repair, HT1080-NT tox, IL-1B inflam inh)
CC(=O)n1cc(N(C(=O)CCl)c2ccc([N+](=O)[O-])cc2)c2ccccc21	HT1080 IDH1KD tx inconclusive, TDP1 cell CPT 2.3µM, ELG1 DNA repair 23µM, HT1080-NT tox 23µM, TDP1 cell noCPT 2.6µM, IL-1B inflam inh -101
CCc1ccc(NC(=S)NC(=O)c2c(-c3ccccc3Cl)noc2C)cc1	TDP1 cell noCPT inconclusive, IL-1B inflam inh -50.8
CCc1ccccc1NC(=O)COc1ccc2c(c1)OCO2	none
CCCCNC(=S)Nc1ccc([N+](=O)[O-])cc1	HT1080 IDH1KD tx inconclusive, TDP1 cell CPT inconclusive, HT1080-NT tox inconclusive, TDP1 cell noCPT 23µM, IL-1B inflam inh -74
Cc1ccc(N(O)C(C)(C)C)cc1	TDP1 cell CPT 23µM, TDP1 cell noCPT 16µM (no result: ELG1 DNA repair)
O=C1NCCN1CCN1CCC(c2cn(-c3ccc(F)cc3)c3ccc(Cl)cc23)CC1	TDP1 cell CPT 3µM, TDP1 cell noCPT 2.7µM (no result: HT1080 IDH1KD tx, ELG1 DNA repair, HT1080-NT tox, IL-1B inflam inh)
CCOC(=O)N1CCN(C(=O)C(=O)Nc2sc3c(c2C(=O)O)CC(C)(C)OC3)CC1	TDP1 cell CPT inconclusive
Cc1ccc(C(C)(C)c2ccc(C)cc2)cc1	none (no result: HT1080 IDH1KD tx, ELG1 DNA repair, HT1080-NT tox, IL-1B inflam inh)
CCc1ccc(NC(=O)C(=O)NCC2CCCN2S(=O)(=O)c2cccs2)cc1 (centres undefined)	TDP1 cell CPT 18µM, ELG1 DNA repair inconclusive, TDP1 cell noCPT 15µM
Cc1cccc(NS(=O)(=O)c2ccc(C(=O)N3CCCC3)cc2)c1C	ELG1 DNA repair inconclusive, TDP1 cell noCPT 15µM
CC(Oc1ccc2c(c1)oc(=O)c1ccccc12)C(=O)NC(Cc1c[nH]c2ccc(O)cc12)C(=O)O (centres undefined)	none
COc1cc(/C=C(\C#N)C(=O)Nc2cc(C(F)(F)F)ccc2Cl)ccc1OCC(=O)Nc1cccc(C(F)(F)F)c1	TDP1 cell CPT 23µM, TDP1 cell noCPT inconclusive
Cc1cc(C(=O)N/N=C/c2c(C)n(C)c3ccccc23)n[nH]1	ELG1 DNA repair inconclusive, TDP1 cell noCPT inconclusive
COc1ccc(OC)c(NC(=O)c2cc3c(=O)n4cccc(C)c4nc3n2C)c1	TDP1 cell CPT 10µM, TDP1 cell noCPT 9.2µM (no result: HT1080 IDH1KD tx, ELG1 DNA repair, HT1080-NT tox, IL-1B inflam inh)
Clc1ccc2c(NNc3ccccc3Cl)ccnc2c1	TDP1 cell CPT inconclusive, TDP1 cell noCPT inconclusive
Cc1cc(N2CCOCC2)nc2ccc(NC(=O)CCC(=O)N3CCN(c4cccc(C(F)(F)F)c4)CC3)cc12	HT1080 IDH1KD tx inconclusive, TDP1 cell CPT 4.1µM, ELG1 DNA repair inconclusive, HT1080-NT tox 23µM, TDP1 cell noCPT 2.1µM, IL-1B inflam inh -77
O=C(N[C@H](CO)Cc1ccccc1)c1ccco1	none (no result: ELG1 DNA repair)
CCN(CC)CCCN1CC(=O)N2[C@@H](Cc3c([nH]c4ccccc34)C2(C)C)C1=O	none
Cc1ccc(-c2cn3c(n2)sc2cc(C(=O)N4CCCCC4)ccc23)cc1	TDP1 cell noCPT 16µM (no result: HT1080 IDH1KD tx, ELG1 DNA repair, HT1080-NT tox, IL-1B inflam inh)
COc1cc(OC)c(NC(=O)NC(C)c2c(-n3cccc3)sc(C)c2C)cc1Cl (centres undefined)	none (no result: HT1080 IDH1KD tx, ELG1 DNA repair, HT1080-NT tox, IL-1B inflam inh)
CC(C)c1cc(-c2cc(C(=O)Nc3ccccc3)on2)nc(NC2CCCC2)n1	TDP1 cell CPT 25.9µM, TDP1 cell noCPT inconclusive (no result: ELG1 DNA repair)
COCCNC(=S)NN=C1CCC(c2ccccc2)CC1 (centres undefined)	TDP1 cell CPT inconclusive, TDP1 cell noCPT 5.2µM
O=C(CSc1nc(O)cc(=O)n1-c1ccc(Cl)c(Cl)c1)Nc1ccc(Cl)cc1Cl	none
Clc1ccc2c(N/N=C/c3cccc(Br)c3)ccnc2c1	HT1080 IDH1KD tx inconclusive, TDP1 cell CPT 16µM, ELG1 DNA repair inconclusive, HT1080-NT tox inconclusive, TDP1 cell noCPT 16µM, IL-1B inflam inh -99
O=C(O)c1ccc(C2Nc3ccccc3C(=O)N2Cc2ccccc2)cc1 (centres undefined)	none
CO/N=C/C1CCN(c2ncc(C(F)(F)F)cc2Cl)C1=O (centres undefined)	none
Nn1cnc2scc(-c3ccc(Cl)cc3)c2c1=O	none
CCC(C)[C@H]1CNC(=S)N1CCc1cccc2ccccc12 (some centres undefined)	TDP1 cell CPT inconclusive
